This passage reports Potency, outcome and activity change, negative = inhibition results from PubChem BioAssay (NCATS).

Several values for one entry are separate records, joined by “and”; a condition that tells them apart may be missing. Identical values can stand only once. Results filed as inconclusive are left out. A call without a number means that no potency is given here. Activity calls are given as the source filed them. The call rests on the fitted dose curve; in most records, active means well fitted curve in the direction sought with a large enough effect; inconclusive means small, poorly fitted or top-dose-only effect, or another doubt; inactive means no such curve, though single readings can be large; an effect the other way counts as inactive or inconclusive.

The test system of one experiment is Zika virus NS2B-NS3 protease (linked). The experiment in a line: 384 well plate NINDS AMC confirmatory qHTS for Zika virus inhibitors (AID 1347163). Further: nearly all actives have a fitted effect of over 50% in size. Further: potency means the concentration at half of the fitted maximal effect.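 On activity change, negative = inhibition: linked protease at 5 30 or 60 nM final depending on run; fluorescence of AMC released from Ac-VKTGKR-AMC peptide cleaved by the protease; top concentration of the series differs between compounds.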 The conditions noted are these: Recombinant NS2B-NS3 protease, Ac-VKTGKR-AMC fluorescence; series mostly up to 1 mM. An outline of the steps:
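Linked protease 5/30/60 nM final; cpds up to 1 mM final, ~15 min preinc. Substrate Ac-VKTGKR-AMC 30 microM final. RT, dark, 25 min; FI ex 355/em 460; normalized to no-enzyme/no-inhibitor ctrls.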
Consider `CCc1oc2ccccc2c1C(=O)c1cc(Br)c(O)c(Br)c1`, for which the Potency is 79.4 µM (active).
Same read-out and setting: in the case of `CCC(CC)(CC(=O)Nc1cccc(/C=C/c2nc(C3CCC3)cs2)c1)C(=O)O` it was “inactive”; in that of `C=C1c2cccc(O)c2C(O)=C2C(=O)[C@]3(O)C(O)=C(C(N)=O)C(=O)[C@@H](N(C)C)[C@@H]3[C@@H](O)[C@H]12`, 8.91 µM (active) and 316 µM (active).
The same measure, in the same setting: the value for `CC(C)=CCOc1ccc(/C=C/C(=O)c2ccc(OCC=C(C)C)cc2OCC(=O)O)cc1` was 39.8 µM (active).

The target of the next experiment is Lysine-specific demethylase 5B (Homo sapiens) (UniProt Q9UGL1). The experiment in a line: Optimization screen for KDM5B Histone Demethylases FDH coupled qHTS against the LOPAC library (AID 1347166). Conditions: KDM5B demethylation, FDH-coupled NADH fluorescence (FDH is formaldehyde dehydrogenase); series mostly up to 57.5 µM. An outline of the steps: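 KDM5BDeltaAP (200nM final) preincubated 10 min with compound, then 12.5uM H3K4Me3, 25uM a-ketoglutarate, ascorbate, Fe(II), NAD+ and FDH added; 50mM HEPES pH 7.5, 0.01% Tween-20. NADH fluorescence (340/450 nm) change over 30 min, room temperature.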
Lysine-specific demethylase 5B (Homo sapiens), sequence (Q9UGL1 whole entry, looked up): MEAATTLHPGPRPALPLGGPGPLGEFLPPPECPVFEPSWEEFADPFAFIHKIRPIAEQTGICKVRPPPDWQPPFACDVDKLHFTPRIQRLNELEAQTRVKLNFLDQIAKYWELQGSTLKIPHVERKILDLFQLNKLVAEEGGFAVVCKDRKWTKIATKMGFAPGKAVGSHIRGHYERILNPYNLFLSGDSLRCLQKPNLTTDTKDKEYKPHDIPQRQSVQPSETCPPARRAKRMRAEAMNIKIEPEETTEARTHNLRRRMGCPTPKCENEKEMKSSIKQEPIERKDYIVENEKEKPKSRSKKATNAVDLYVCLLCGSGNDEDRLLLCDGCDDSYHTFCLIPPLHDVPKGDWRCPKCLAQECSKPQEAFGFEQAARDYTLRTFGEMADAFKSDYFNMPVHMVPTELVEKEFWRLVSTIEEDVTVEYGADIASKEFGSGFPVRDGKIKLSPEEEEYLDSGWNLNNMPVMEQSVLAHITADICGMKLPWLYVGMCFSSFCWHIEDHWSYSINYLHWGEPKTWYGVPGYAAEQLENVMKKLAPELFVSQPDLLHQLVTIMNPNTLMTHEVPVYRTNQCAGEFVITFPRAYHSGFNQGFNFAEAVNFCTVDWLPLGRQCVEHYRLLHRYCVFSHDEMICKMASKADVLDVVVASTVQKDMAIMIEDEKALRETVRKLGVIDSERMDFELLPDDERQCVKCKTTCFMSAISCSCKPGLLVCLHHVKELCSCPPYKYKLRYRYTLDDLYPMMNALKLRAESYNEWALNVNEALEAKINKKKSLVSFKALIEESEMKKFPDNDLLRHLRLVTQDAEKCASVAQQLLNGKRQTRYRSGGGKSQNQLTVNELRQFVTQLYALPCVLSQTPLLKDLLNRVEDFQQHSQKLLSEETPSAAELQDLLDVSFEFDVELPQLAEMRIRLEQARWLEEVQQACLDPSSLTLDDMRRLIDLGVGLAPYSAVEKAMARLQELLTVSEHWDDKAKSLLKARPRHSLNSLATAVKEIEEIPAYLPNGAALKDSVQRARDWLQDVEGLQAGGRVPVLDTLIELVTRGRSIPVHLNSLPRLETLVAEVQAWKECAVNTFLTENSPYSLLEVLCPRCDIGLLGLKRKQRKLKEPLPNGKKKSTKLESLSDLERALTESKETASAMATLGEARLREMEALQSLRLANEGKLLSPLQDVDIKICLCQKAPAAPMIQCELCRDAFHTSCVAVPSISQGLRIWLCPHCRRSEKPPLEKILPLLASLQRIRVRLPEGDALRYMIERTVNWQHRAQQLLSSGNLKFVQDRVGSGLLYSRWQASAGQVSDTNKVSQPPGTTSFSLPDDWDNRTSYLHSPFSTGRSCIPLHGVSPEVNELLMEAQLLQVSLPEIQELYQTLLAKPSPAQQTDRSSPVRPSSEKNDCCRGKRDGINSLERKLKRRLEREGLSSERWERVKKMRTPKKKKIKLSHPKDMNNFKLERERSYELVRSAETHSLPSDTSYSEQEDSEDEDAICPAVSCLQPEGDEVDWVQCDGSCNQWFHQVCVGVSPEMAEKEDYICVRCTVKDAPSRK
In the case of `NC(N)=NCc1cccc(I)c1`, the outcome was inactive.
As to `CCOC(=O)[C@H](CCc1ccccc1)N[C@@H](C)C(=O)N1[C@H](C(=O)O)C[C@H]2CCCC[C@@H]21`, the result was inactive.
Same read-out and setting: in the case of `CN=C(N)NCCC[C@H](N)C(=O)O` it was “inactive”; in that of `CC(C)(C)NC[C@H](O)COc1nsnc1N1CCOCC1`, “inactive”.

Test system in a further experiment: not listed separately
The experiment can be described thus: Vero cells viability qHTS for Zika virus inhibitors (AID 1347167). Conditions: cytotoxicity counter-screen (Zika); series mostly up to 45.9 µM. An outline of the steps: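 Cells seeded at 2.5 x 10^5 cells/mL in DMEM with 4% FBS and attached overnight at 37 degrees C, then exposed to compound for 24 to 48 hours. Viability read as ATP content by CellTiter Glo luminescence.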
Background: Quantitative high-throughput screening tests each substance at several concentrations.
As for `CCc1oc2ccccc2c1C(=O)c1cc(Br)c(O)c(Br)c1`, the result was inactive.
Still for that read-out and setting: the value for `CC1(COc2ccc(CC3SC(=O)NC3=O)cc2)CCCCC1` (stereo not drawn) was “inactive”.
`CCC(CC)(CC(=O)Nc1cccc(/C=C/c2nc(C3CCC3)cs2)c1)C(=O)O`: the call was inactive.
On to `C[C@H]1O[C@@H](O[C@H]2CC[C@@]3(C)[C@H](CC[C@@H]4[C@@H]3C[C@@H](O)[C@]3(C)[C@@H](C5=CC(=O)OC5)CC[C@]43O)C2)C[C@H](O)[C@@H]1O[C@H]1C[C@H](O)[C@H](O[C@H]2C[C@H](O)[C@H](O[C@@H]3O[C@H](CO)[C@@H](O)[C@H](O)[C@H]3O)[C@@H](C)O2)[C@@H](C)O1`, for which the result was inactive.
The same measure, in the same setting: the value for `C=C1c2cccc(O)c2C(O)=C2C(=O)[C@]3(O)C(O)=C(C(N)=O)C(=O)[C@@H](N(C)C)[C@@H]3[C@@H](O)[C@H]12` was “inactive”; that for `O[C@@H](c1cc(C(F)(F)F)nc2c(C(F)(F)F)cccc12)[C@H]1CCCCN1` was “inactive”.

Test system in the next experiment: not listed separately
The experiment in a line: HepG2 cells viability qHTS for Zika virus inhibitors (AID 1347168). Further: potency means the concentration at half of the fitted maximal effect. Conditions: Zika counter-screen; series mostly up to 45.9 µM. An excerpt: Avindra Nath, Ph.D., National Institute of Neurological Disorders and Stroke (NINDS), Bethesda, MD
Radhakrishnan Padmanabhan, Ph.D., Georgetown University (GU), Washington D.C.
Zika Virus causes congenital defects, including microcephaly and is associated with Guillain-Barre syndrome, eningoencephalitis and myelitis in infected adult. […] Using a target-based approach, we hope to establish a screening paradigm to uncover novel, cell-active NS2B-NS3 protease (Zika Virus) specific inhibitors from NCATS' collection of small molecules using qHTS.
Four assay panel was created to identify potential Zika Virus inhibitors. Namely, (1) GU unlinked NS2B-NS3 AMC tagged protease qHTS, (2) GU unlinked NS2B-NS3 Rhodamine tagged protease qHTS, (3) NINDS linked NS2B-NS3 AMC tagged protease qHTS, (4) NINDS linked NS2B-NS3 Rhodamine tagged protease qHTS. Identified inhibitors were screened against the Vero and HepG2 cell viability assays using CellTiter Glo to exclude cytotoxic compounds.
Early Translation Branch (ETB)
National Center for Advancing Translational Sciences (NCATS), Rockville, MD
National Institute of Health (NIH), Bethesda, Maryland
Vero and HepG2 Cell Viability Assay:
Vero and HepG2 cell cytotoxicity were determined using a luminescent readout with CellTiter Glo reagent (Promega, Madison, WI), which is based on measuring the ATP content within cells. Briefly, 4 microL of Vero or HepG2 cells at 2.5 x 10^5 cells/mL in DMEM containing 4% FBS were dispensed into 1536-well solid bottom tissue treated white plate using a Multidrop Combi dispenser (Thermo Scientific). Plates were incubated at 37 degrees C, 95% humidity, and 5% CO2 overnight to allow for cell attachment. Compounds were dissolved in DMSO at different concentrations and transferred via pintool (Wako Automation), for a final concentration of 0.029 µM - 57 microM. Plates were again incubated for 24 to 48 hours, followed by a 2 microL addition of CellTiter Glo. Finally, plates were incubated for 30 minutes at 37 degrees C and 5% CO2 before being read on a ViewLux (Perkin Elmer) for luminescence.
For the compound `CC1(COc2ccc(CC3SC(=O)NC3=O)cc2)CCCCC1` (stereo not drawn), the Potency entry was “inactive”.
As for `CCC(CC)(CC(=O)Nc1cccc(/C=C/c2nc(C3CCC3)cs2)c1)C(=O)O`, the Potency entry is “inactive”.
Still for that read-out and setting: in the case of `C[C@H]1O[C@@H](O[C@H]2CC[C@@]3(C)[C@H](CC[C@@H]4[C@@H]3C[C@@H](O)[C@]3(C)[C@@H](C5=CC(=O)OC5)CC[C@]43O)C2)C[C@H](O)[C@@H]1O[C@H]1C[C@H](O)[C@H](O[C@H]2C[C@H](O)[C@H](O[C@@H]3O[C@H](CO)[C@@H](O)[C@H](O)[C@H]3O)[C@@H](C)O2)[C@@H](C)O1` it was “inactive”; in that of `C=C1c2cccc(O)c2C(O)=C2C(=O)[C@]3(O)C(O)=C(C(N)=O)C(=O)[C@@H](N(C)C)[C@@H]3[C@@H](O)[C@H]12`, “inactive”.
For `O[C@@H](c1cc(C(F)(F)F)nc2c(C(F)(F)F)cccc12)[C@H]1CCCCN1`, the Potency is 20.8 µM (active).

Test system in another experiment: not listed separately
The experiment in a line: Tertiary RLuc qRT-PCR qHTS assay for Zika virus inhibitors (AID 1347169). Further: nearly all actives have a fitted effect of over 55% in size. Further: potency means the concentration at half of the fitted maximal effect. On activity change, negative = inhibition: top concentration of the series differs between compounds. The conditions noted are these: infected Vero cells, reporter luminescence, 48-72 h; series mostly up to 45.9 µM. An outline of the steps: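 Orthogonal cell-based infection assay using recombinant ZIKV-RLuc (Cambodian) in Vero cells; compound added prior to virus at MOI 1-2. Incubation lasts 48-72 hrs at 37 degrees C before live-cell Renilla substrate is added and luminescence measured.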
On the technique in general: Quantitative PCR measures a nucleic acid by following its amplification.
With `CCC(CC)(CC(=O)Nc1cccc(/C=C/c2nc(C3CCC3)cs2)c1)C(=O)O`, the Potency result was “inactive”.
`C[C@H]1O[C@@H](O[C@H]2CC[C@@]3(C)[C@H](CC[C@@H]4[C@@H]3C[C@@H](O)[C@]3(C)[C@@H](C5=CC(=O)OC5)CC[C@]43O)C2)C[C@H](O)[C@@H]1O[C@H]1C[C@H](O)[C@H](O[C@H]2C[C@H](O)[C@H](O[C@@H]3O[C@H](CO)[C@@H](O)[C@H](O)[C@H]3O)[C@@H](C)O2)[C@@H](C)O1`: the Potency was 0.415 µM (active).
Same read-out and setting: in the case of `C=C1c2cccc(O)c2C(O)=C2C(=O)[C@]3(O)C(O)=C(C(N)=O)C(=O)[C@@H](N(C)C)[C@@H]3[C@@H](O)[C@H]12` it was “inactive”; in that of `O[C@@H](c1cc(C(F)(F)F)nc2c(C(F)(F)F)cccc12)[C@H]1CCCCN1`, 9.3 µM (active).
As to `CC(C)=CCOc1ccc(/C=C/C(=O)c2ccc(OCC=C(C)C)cc2OCC(=O)O)cc1`, the activity change, negative = inhibition was 84.9% [at 5.25 µM] (inactive).

Test system in another experiment: not listed separately
The experiment can be described thus: qHTS to identify inhibitors of the type 1 interferon - major histocompatibility complex class I in skeletal muscle: primary screen against the NCATS LOPAC collection (AID 1347405).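 Further: lytic HiBiT luminescence reporting HLA-B protein level.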 The conditions noted are these: iHSKM muscle cells, IFN-b-induced MHC-I HiBiT luminescence, 24 h; series mostly up to 45.9 µM. An outline of the steps: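 Cells: C25cl48 human myoblasts, HiBiT-tagged HLA-B*08:01, stimulated with IFN-beta 4.0 ng/ml. Compounds are titrated 1:4.3 over 7 points from 46 uM final and incubated 24 hrs; endogenous MHC class I is quantified by HiBiT lytic luminescence.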
As to `NC(N)=NCc1cccc(I)c1`, the compound was called inactive.
On the same count and under the same terms, the value for `CCOC(=O)[C@H](CCc1ccccc1)N[C@@H](C)C(=O)N1[C@H](C(=O)O)C[C@H]2CCCC[C@@H]21` was “inactive”; that for `CN=C(N)NCCC[C@H](N)C(=O)O` was “inactive”; that for `CC(C)(C)NC[C@H](O)COc1nsnc1N1CCOCC1` was “inactive”.
